Assay results published in the supplement of paper PMC11172423.
Values without a mark were called inactive.

Tested on: Falciformispora senegalensis CBS197.79
Test: growth relative to untreated control; higher = less inhibition, active = 20 or less
In short: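 Viability readout used either MTS (2 h, 490 nm) or resazurin (600 nm). Before this, hyphal fragments of M. mycetomatis MM55 or F. senegalensis CBS197.79 in colourless RPMI 1640 with L-glutamine and MOPS (68–72% transmission at 660 nm) had been exposed in 96-well plates to compound at 100 or 25 µM for 7 days at 37 °C. Growth denotes metabolic activity relative to the untreated growth control, with a medium-plus-dye blank subtracted from both.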

C[C@@H]1C[C@@H]([C@H](O)CC2CC(=O)NC(=O)C2)C(=O)[C@@H](C)C1
growth (25 µM): 101%
growth (100 µM): 101%

COc1cc(/C=N/c2c(SC(F)(F)F)c(C#N)nn2-c2c(Cl)cc(C(F)(F)F)cc2Cl)ccc1O
growth (25 µM): 84.8%
growth (100 µM): 90.9%

NCCc1cn(S(=O)(=O)c2c(Cl)nc3sccn23)c2ccccc12
growth (25 µM): 13.2% (active)
growth (100 µM): 11.5% (active)

COC(=O)N(C(=O)N1CO[C@@]2(C(=O)OC)Cc3cc(Cl)ccc3C2=N1)c1ccc(OC(F)(F)F)cc1
growth (25 µM): 100%
growth (100 µM): 96.3%

CC(COc1ccc(Oc2ccccc2)cc1)Oc1ccccn1 (centres undefined)
growth (25 µM): 88.9%
growth (100 µM): 75.6%

CC1(C)C(/C=C(\Cl)c2ccc(Cl)cc2)C1C(=O)OC(C#N)c1ccc(F)c(Oc2ccccc2)c1 (centres undefined)
growth (25 µM): 74.8%
growth (100 µM): 93.3%

N#Cc1nn(-c2c(Cl)cc(C(F)(F)F)cc2Cl)c(N)c1S(=O)C(F)(F)F (centres undefined)
growth (25 µM): 92.1%
growth (100 µM): 88.4%

Cc1c(COC(=O)[C@@H]2[C@H](C=C(Cl)C(F)(F)F)C2(C)C)cccc1-c1ccccc1
growth (25 µM): 87.1%
growth (100 µM): 95.2%

CCC(CC)c1cccc(OC(=O)NC)c1.CCCC(C)c1cccc(OC(=O)NC)c1
growth (25 µM): 98.4%
growth (100 µM): 81.9%

CNCCn1c(Nc2cc(Cl)cc(C(F)(F)F)c2)nc2cnc(NC3CC(F)(F)C3)cc21
growth (25 µM): 69%
growth (100 µM): 26.2%

COP(=S)(OC)Oc1nc(Cl)c(Cl)cc1Cl
growth (25 µM): 91.7%
growth (100 µM): 93.4%

CC(F)c1ncnc(NCCc2ccc(OC(F)(F)F)cc2)c1Cl (centres undefined)
growth (25 µM): 90.5%
growth (100 µM): 82.9%

CC[C@H]1CN2CCc3cc(OC)c(OC)cc3[C@@H]2C[C@@H]1C[C@H]1NCCc2cc(OC)c(OC)cc21
growth (25 µM): 100%
growth (100 µM): 18.3% (active)

FC(F)(F)c1cc(Cl)cc(Nc2nc3cnc(OC4CCC4)cc3n2[C@@H]2CCNC2)c1
growth (25 µM): 99.8%
growth (100 µM): 108%

COP(=S)(OC)Oc1ccc(Sc2ccc(OP(=S)(OC)OC)cc2)cc1
growth (25 µM): 93.4%
growth (100 µM): 92.8%

CN1C2CCC1CC(C#N)C2 (centres undefined)
growth (25 µM): 92.1%
growth (100 µM): 85.8%

ClC1=C(Cl)[C@@]2(Cl)[C@H]3C[C@@H](Cl)[C@H](Cl)[C@H]3[C@@]1(Cl)C2(Cl)Cl
growth (25 µM): 64.8%
growth (100 µM): 78.3%

CC(C)Nc1cc2c(cn1)nc(Nc1cc(Cl)cc(C(F)(F)F)c1)n2C1CCNC1 (centres undefined)
growth (25 µM): 66.7%
growth (100 µM): 28.6%

CNC(=O)Oc1cccc2c1OC(C)(C)O2
growth (25 µM): 86.8%
growth (100 µM): 96%

O=C(NC(=O)c1ccccc1Cl)Nc1ccc(OC(F)(F)F)cc1
growth (25 µM): 84.1%
growth (100 µM): 76.1%

COc1ccc(Cc2nccc3cc(OC)c(OC)cc23)cc1OC
growth (25 µM): 110%
growth (100 µM): 104%

CC(C)(C)Nc1cc2c(cn1)nc(Nc1cc(Cl)cc(C(F)(F)F)c1)n2C1CCNC1 (centres undefined)
growth (25 µM): 15.1% (active)
growth (100 µM): 14.1% (active)

Cc1cc(C2=NOC(c3cc(Cl)cc(Cl)c3)(C(F)(F)F)C2)ccc1C(=O)NCC(=O)NCC(F)(F)F (centres undefined)
growth (25 µM): 92.4%
growth (100 µM): 103%

O=C1C=C(N(Cc2ccc(Cl)nc2)CC(F)F)CO1
growth (25 µM): 96.7%
growth (100 µM): 89.3%

CCc1nn(C)c(C(=O)NCc2ccc(Oc3ccc(C)cc3)cc2)c1Cl
growth (25 µM): 98.1%
growth (100 µM): 79.9%

O=[N+]([O-])/N=C1\NCCN1Cc1ccc(Cl)nc1
growth (25 µM): 90.2%
growth (100 µM): 86.5%

CCN(CC)c1nc(C)cc(OP(=S)(OC)OC)n1
growth (25 µM): 96%
growth (100 µM): 95.6%

CCOP(=S)(OCC)Oc1cc(C)nc(C(C)C)n1
growth (25 µM): 97.9%
growth (100 µM): 88.9%

CN1COCN(Cc2cnc(Cl)s2)/C1=N/[N+](=O)[O-]
growth (25 µM): 93%
growth (100 µM): 86.8%

CN1C(=O)C(C(=O)Nc2ccc(Cl)c(Cl)c2)C(=O)N(C)C1=O
growth (25 µM): 83.2%
growth (100 µM): 84.5%

CNC(=O)O/N=C(/C)SC
growth (25 µM): 86.2%
growth (100 µM): 89.3%

CN(C)CCn1c(Nc2cc(Cl)cc(C(F)(F)F)c2)nc2cnc(NC3CCC3)cc21
growth (25 µM): 102%
growth (100 µM): 104%
